The values that follow come from PubChem BioAssay (NCATS).

Results filed as inconclusive are left out. Activity calls are given as the source filed them. Calls come from the whole dose curve; as a rule, active = well fitted curve in the direction sought with a large enough effect; inconclusive = small, poorly fitted or top-dose-only effect, or another doubt; inactive = no such curve, though single readings can be large; an effect the other way counts as inactive or inconclusive.
% is set by controls: 0 for no effect and ±100 for the full control effect.
Note: nearly all actives have a fitted effect of over 70% in size.

The first experiment can be described thus: Primary qHTS for inhibitors of nuclear receptor binding SET domain protein 2 (NSD2) in an isogenic RCH-ACV NSD2 p.E1099K mutant (9B) (AID 1645876). Particulars: RCH-ACV NSD2 E1099K (9B) viability, CellTiter-Glo, 72 h; series mostly up to 44.9 µM; activity change, negative = viability loss: at the top concentration.
Turning to `CC1(C)[C@@H]2CC=C(CO[C@@H]3O[C@H](CO[C@@H]4OC[C@H](O)[C@H](O)[C@H]4O)[C@@H](O)[C@H](O)[C@H]3O)[C@H]1C2`, the “activity change, negative = viability loss” value was 4.19% [at 17.3 µM] (inactive).

On to `CCCC/C=C\CCCCCc1cc(=O)c2ccccc2n1C`, for which the “activity change, negative = viability loss” value is -6.95% (inactive). As for `COc1ccc(C2OCC3C(c4cc(OC)c5c(c4)OCO5)OCC23)cc1OC` (stereo not drawn), the “activity change, negative = viability loss” value is -8.26% [at 17.3 µM] (inactive). With `O=C(/C=C/c1ccc(O)cc1)OC[C@H]1O[C@H](O[C@@]2(CO)O[C@@H](CO)[C@H](O)[C@H]2O)[C@H](O)[C@@H](O)[C@@H]1O`, the “outcome” value was “inactive [at 17.3 µM]”. Still for that read-out and setting: the result for `CC(=O)/C=C/C1C(C)CC(O[C@@H]2O[C@H](CO)[C@@H](O)[C@H](O)[C@H]2O)CC1(C)C` (stereo partly drawn) reads “inactive”; that for `CCC(C)C(C(=O)O)N1Cc2c(OCC=C(C)C)c(C)c(OC)c(C(=O)O)c2C1=O` (stereo not drawn), “inactive [at 17.3 µM]”. As for `CC(=O)OC1C(O)C(C)(O)C(/C=C/C(=O)O)C2(C)CCCC(C)(C)C12` (stereo not drawn), the “activity change, negative = viability loss” value was -11% (inactive). The same measure, in the same setting: the result for `CC(=O)OCC1OC(O[C@H]2CC[C@]34C[C@]35CC(O)[C@]3(C)[C@@H]([C@H](C)CC/C=C(\C)C(=O)O)C(O)C[C@@]3(C)C5CC[C@H]4C2(C)C)C(O)C(O)C1OC1OCC(O)C(O)C1O` (stereo partly drawn) reads -5.86% [at 9.23 µM] (inactive). Same read-out and setting: in the case of `COc1cc(CO)cc(OC)c1O[C@@H]1O[C@H](CO)[C@@H](O)[C@H](O)[C@H]1O` it was 3.36% (inactive).

Consider `C[C@H]1CC[C@H]2[C@@H](C=C[C@@](C)(O)[C@]2(C)C(=O)CCO)C1`, for which the “activity change, negative = viability loss” value is -13.1% (inactive). With `C[C@@H]1C[C@H]2OC(=O)[C@@]3(C)CCC[C@](C)(C23)[C@@]1(O)CCC1=CC(=O)OC1O` (stereo partly drawn), the call was inactive. The same measure, in the same setting: the result for `C=C1C2(C)CC3C4(C)OC(C5OC56C4=CC(=O)OC6(C)C)C3(C)C13C(=O)OC(C)C3(O)C2=O` (stereo not drawn) reads “inactive [at 17.3 µM]”. Consider `C=C(C(=O)O)[C@@H]1CC[C@@]2(C)CCC[C@@](C)(O)[C@@H]2C1`, for which the “activity change, negative = viability loss” value was -5.63% (inactive). As for `C[C@@H]1[C@H]2[C@H](O[C@@H]3O[C@H](CO)[C@@H](O)[C@H](O)[C@H]3O)OC=C(C(=O)O)[C@H]2C[C@@H]1OC(=O)/C=C/c1ccc(O)cc1`, the “activity change, negative = viability loss” value is 1.41% [at 17.3 µM] (inactive).

A short description of the next experiment: Primary qHTS for inhibitors of nuclear receptor binding SET domain protein 2 (NSD2) in an RCH-ACV wild type WT cells (2C) (AID 1645877). Particulars: RCH-ACV (leukaemia line) NSD2 WT (2C) viability, CellTiter-Glo, 72 h; series mostly up to 44.9 µM; activity change, negative = cell killing: at the top concentration.
Regarding `COCC1OC(OC(C)(C)C2CCC3(C)C=C(C4CCC5C4(C)CC(O)C4OC(C(C)(C)O)CCC45C)CCC3O2)C(NC(C)=O)C(O)C1O` (stereo not drawn), the “activity change, negative = cell killing” value is -28.5% [at 17.3 µM] (inactive). On the same count and under the same terms, in the case of `CC(C)(CC(=O)N1CCCC1)NCC(=O)N1C[C@@H](F)C[C@H]1C#N` it was 4.14% (inactive). On to `C=C(C)[C@@H]1CC[C@]2(C(=O)O)CC[C@]3(C)C(CCC4[C@]5(C)C(CC[C@]43C)C(C)(C)[C@@H](O)[C@@H]5C(=O)O)C12` (stereo partly drawn), for which the “outcome” value is “inactive [at 17.3 µM]”. As for `C/C1=C\CC(C)(C)/C=C/C/C(C(=O)O)=C/CC1`, the “activity change, negative = cell killing” value is -38.1% (inactive). Same read-out and setting: in the case of `C[C@H]1CCN2C[C@]34C[C@@]5(C(=O)Nc6c5ccc5c6OC=CC(C)(C)O5)C(C)(C)C3C[C@]12C(=O)N4C` (stereo partly drawn) it was 1.53% [at 17.3 µM] (inactive); in that of `COc1ccc(/C=C/C(=O)O[C@@H]2[C@@H](O)[C@@H](O)[C@H](O[C@H]3[C@@H]4C=CO[C@@H](O[C@@H]5O[C@H](CO)[C@@H](O)[C@H](O)[C@H]5O)[C@@H]4[C@@]4(CO)O[C@@H]34)O[C@H]2C)cc1`, -4.37% [at 17.3 µM] (inactive). With `CCC(C)/C=C(C)/C=C/C1=CC2=C(Cl)C(=O)C(C)(OC(C)=O)C(=O)C2=CN1CCCCC(N)C(=O)O` (stereo not drawn), the “activity change, negative = cell killing” value was -17.7% [at 17.3 µM] (inactive). The same measure, in the same setting: in the case of `COc1cccc(C)c1C(=O)O[C@@H]1C[C@H](O[C@H]2[C@H](O)C[C@H](O[C@@H]3CCC[C@H]4[C@H]3C=C[C@@H]3CCCC/C=C/[C@H]5C=C(C(=O)O)[C@@H](C)C[C@@]56OC(=O)C(=C6O)OC(=O)[C@@]34C)O[C@@H]2C)O[C@H](C)[C@H]1O` it was -1.86% [at 9.23 µM] (inactive); in that of `CC(=O)O[C@H]1C[C@@H](O)C(C)(C)C2C[C@@H](OC(C)=O)[C@@]3(C)C4=CCC(C(CO)CC(O)C5OC5(C)C)[C@]4(C)CCC3[C@]21C` (stereo partly drawn), -12.9% [at 17.3 µM] (inactive). As for `C/C=C(\C)C(=O)OC[C@H]1O[C@H](O[C@H]2O[C@H](CO)[C@@H](O)[C@H](O)[C@H]2O[C@@H]2O[C@H](CO)[C@@H](O)[C@H](O)[C@H]2O)[C@H](O[C@@H]2O[C@H](CO)[C@@H](O)[C@H](O)[C@H]2O)[C@@H](O)[C@@H]1O`, the “outcome” value is “inactive [at 17.3 µM]”.

Regarding `CC1=C2CC(O)(C(C)(C)O)C(O[C@@H]3O[C@H](CO)[C@@H](O)[C@H](O)[C@H]3O)CC(C)C2CC1=O` (stereo partly drawn), the “activity change, negative = cell killing” value is -19.2% [at 17.3 µM] (inactive). In the case of `CC1(C)C[C@@H]2[C@H](C1)[C@@]1(C)C[C@]13C(O)OC[C@]3(O)[C@H]2O` (stereo partly drawn), the “activity change, negative = cell killing” value is -15.5% (inactive). As for `C/C(=C\CCC(C)CCO)C(=O)OC[C@H]1O[C@@H](O[C@@H]2OC=C(C(=O)O)[C@H]3CC[C@](C)(O)[C@@H]23)C(O)[C@@H](O)C1O` (stereo partly drawn), the “outcome” value was “inactive [at 17.3 µM]”.

As to `OC[C@@]1(O)CO[C@@H](OC[C@H]2O[C@@H](OCc3ccccc3)[C@H](O)[C@@H](O)[C@@H]2O)[C@@H]1O`, the “outcome” value was “inactive [at 17.3 µM]”. As for `O=C(OC1C=C(CO)C2C(OC3OC(CO)C(O)C(O)C3O)OC=CC12O)c1ccc(O)cc1` (stereo not drawn), the “activity change, negative = cell killing” value was -24.1% [at 17.3 µM] (inactive). Same read-out and setting: in the case of `COC(=O)C1=COC(O[C@@H]2O[C@H](CO)[C@@H](O)[C@H](O)[C@H]2O)C2C(C)C(=O)CC12` (stereo partly drawn) it was -4.89% (inactive).

For `C=CC(C)(O)CC/C=C(\C)C(=O)O[C@@H]1[C@@H](O)[C@H](OC(C)(C=C)CC/C=C(\C)C(=O)O)O[C@H](CO)[C@H]1OC(=O)/C(C)=C/CCC(C)(O)C=C` (stereo partly drawn), the “activity change, negative = cell killing” value is -6.36% [at 17.3 µM] (inactive).

As to `COC(=O)C1=COC(O[C@@H]2O[C@H](CO)[C@@H](O)[C@H](O)[C@H]2O)[C@@H]2[C@@](C)(O)[C@@H](OC(=O)/C=C/c3ccccc3)C[C@]12O` (stereo partly drawn), the “outcome” value was “inactive [at 17.3 µM]”. Same read-out and setting: in the case of `C[C@]1(O)CC[C@@H]2C(C(=O)O)=CO[C@@H](O[C@@H]3O[C@H](COC(=O)/C=C/c4ccc(O)c(O)c4)[C@@H](O)[C@H](O)[C@H]3O)[C@@H]21` it was “inactive [at 17.3 µM]”. On to `CC1(C)CC[C@]2(C(=O)O[C@@H]3O[C@H](CO)[C@@H](O)[C@H](O)[C@H]3O)CC[C@]3(C)C(=CCC4[C@@]5(C)C[C@H](O)[C@H](O[C@@H]6OC[C@@H](O)[C@H](O)[C@H]6O)[C@@](C)(CO)C5CC[C@]43C)C2C1` (stereo partly drawn), for which the activity change, negative = cell killing was 2.07% [at 9.23 µM] (inactive). Still for that read-out and setting: the result for `CC1=CC2=C(C)C(=O)[C@](C)(O)[C@H](O)C2=CO1` reads -9.55% (inactive).

Consider `O=C(/C=C/c1ccc(O)cc1)O[C@H]1[C@H](OC2CCCCC2O)O[C@H](CO)[C@@H](O)[C@@H]1O` (stereo partly drawn), for which the “activity change, negative = cell killing” value was -9.89% [at 17.3 µM] (inactive). On to `COC(=O)c1c(CC=C(C)C)c(OC2OC(CO)C(O)C(O)C2O)c2ccccc2c1OC1OC(CO)C(O)C(O)C1O` (stereo not drawn), for which the “activity change, negative = cell killing” value was 3.58% [at 17.3 µM] (inactive). Take `CC1CC(O)/C=C/C(O)/C=C\C(=O)O1` (stereo not drawn): the “outcome” value is “inactive [at 91.9 µM]”. For the compound `COC(=O)[C@]1(C)CCC[C@@]2(C)[C@@H]3CC[C@@H]4C[C@@]3(CC[C@@H]21)C[C@H]4C(=O)O`, the “activity change, negative = cell killing” value was 0.844% (inactive).

As to `CC1(C)[C@@H]2CC=C(CO[C@@H]3O[C@H](CO[C@@H]4OC[C@H](O)[C@H](O)[C@H]4O)[C@@H](O)[C@H](O)[C@H]3O)[C@H]1C2`, the “outcome” value is “inactive [at 17.3 µM]”. In the case of `CCCC/C=C\CCCCCc1cc(=O)c2ccccc2n1C`, the “activity change, negative = cell killing” value is -21.4% (inactive). As for `COc1ccc(C2OCC3C(c4cc(OC)c5c(c4)OCO5)OCC23)cc1OC` (stereo not drawn), the “activity change, negative = cell killing” value was -3.37% [at 17.3 µM] (inactive). In the case of `O=C(/C=C/c1ccc(O)cc1)OC[C@H]1O[C@H](O[C@@]2(CO)O[C@@H](CO)[C@H](O)[C@H]2O)[C@H](O)[C@@H](O)[C@@H]1O`, the “outcome” value was “inactive [at 17.3 µM]”.

Consider `CC(=O)/C=C/C1C(C)CC(O[C@@H]2O[C@H](CO)[C@@H](O)[C@H](O)[C@H]2O)CC1(C)C` (stereo partly drawn), for which the result was inactive. In the case of `CCC(C)C(C(=O)O)N1Cc2c(OCC=C(C)C)c(C)c(OC)c(C(=O)O)c2C1=O` (stereo not drawn), the “activity change, negative = cell killing” value was -0.801% [at 17.3 µM] (inactive).

Take `CC(=O)OC1C(O)C(C)(O)C(/C=C/C(=O)O)C2(C)CCCC(C)(C)C12` (stereo not drawn): the “activity change, negative = cell killing” value is -14% (inactive). Still for that read-out and setting: in the case of `CC(=O)OCC1OC(O[C@H]2CC[C@]34C[C@]35CC(O)[C@]3(C)[C@@H]([C@H](C)CC/C=C(\C)C(=O)O)C(O)C[C@@]3(C)C5CC[C@H]4C2(C)C)C(O)C(O)C1OC1OCC(O)C(O)C1O` (stereo partly drawn) it was -13.7% [at 9.23 µM] (inactive). For the compound `COc1cc(CO)cc(OC)c1O[C@@H]1O[C@H](CO)[C@@H](O)[C@H](O)[C@H]1O`, the compound was classed as inactive.

For `C[C@H]1CC[C@H]2[C@@H](C=C[C@@](C)(O)[C@]2(C)C(=O)CCO)C1`, the “activity change, negative = cell killing” value was -19.6% (inactive). For `C[C@@H]1C[C@H]2OC(=O)[C@@]3(C)CCC[C@](C)(C23)[C@@]1(O)CCC1=CC(=O)OC1O` (stereo partly drawn), the result was inactive. Same read-out and setting: in the case of `C=C1C2(C)CC3C4(C)OC(C5OC56C4=CC(=O)OC6(C)C)C3(C)C13C(=O)OC(C)C3(O)C2=O` (stereo not drawn) it was “inactive [at 17.3 µM]”. Consider `C=C(C(=O)O)[C@@H]1CC[C@@]2(C)CCC[C@@](C)(O)[C@@H]2C1`, for which the “activity change, negative = cell killing” value is -12.6% (inactive). On to `C[C@@H]1[C@H]2[C@H](O[C@@H]3O[C@H](CO)[C@@H](O)[C@H](O)[C@H]3O)OC=C(C(=O)O)[C@H]2C[C@@H]1OC(=O)/C=C/c1ccc(O)cc1`, for which the “activity change, negative = cell killing” value was -16.7% [at 17.3 µM] (inactive).
